The record followed here is PubChem BioAssay AID1852 (Sanford-Burnham Center for Chemical Genomics, 2009).

The whole screen tested about 2,500 compounds, of which about 1,100 (44%) were called active. So high a share suggests a set chosen from earlier hits. Some of the results follow. Unmarked numbers belong to inactive results.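 The calls were made as follows: active = inhibition above 50% at 4 µM in the single-point screen; inactive = inhibition of 50% or less.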

This assay can be described thus: blockers of TNF-a NF-kB luciferase induction – cell-based, HEK293T NF-kB-Luc, luminescence, selectivity assay for NOD1/NOD2 signaling inhibitor project, primary screen (AID 1852). The following applies: TNF-a induced, 14 h, at 4 µM, stronger effect = higher value.
In general, inhibition refers to the change of the read-out against control, counted positive when it falls. `CC1=C(CO)C(=O)OC([C@@H](C)C2CC[C@H]3C4C[C@H]5O[C@]56[C@@H](O)C=CC(=O)[C@]6(C)C4CC[C@]23C)C1` (stereo partly drawn): the inhibition was 89.9% (active).

Regarding `CC1CN(C(=O)/C=C/c2ccc([N+](=O)[O-])s2)CC(C)O1` (stereo not drawn), the inhibition is 41%. The value for `O=C(Nc1nc2cc3c(cc2s1)OCCO3)C1=COCCO1` was 22.7%. In the case of `N=C1SC(c2ccccc2)C(=O)N1c1ncc(Cc2ccccc2Cl)s1` (stereo not drawn), the inhibition is 106% (active). Turning to `Cc1ccc(C(=O)O/N=C(\N)c2ccccn2)c(Cl)c1`, the inhibition was -56.4%. The result for `COc1cccc2sc(N(CCCN(C)C)C(=O)CCS(=O)(=O)c3ccccc3)nc12` reads 44.2%; that for `CCc1ccc(C(=O)Nc2nc3ccccc3[nH]2)cc1`, 103% (active). The result for `CC(=O)N1CCCc2cc(S(=O)(=O)N3CCCC(C(=O)N4CCN(c5cc(C)ccc5C)CC4)C3)ccc21` (stereo not drawn) reads 45.4%.

Regarding `Oc1cc2c(cc1C(c1ccc(Cl)c(Cl)c1)N1CCCC1)OCO2` (stereo not drawn), the inhibition was -22.5%. In the case of `NC(=O)c1sc2nc3c(c(-c4cccs4)c2c1N)CCCCC3`, the inhibition was 90% (active). With `CCn1nc(C)c(NC(=O)/C=C/c2ccc(OC)c(COc3ccc(Br)cc3)c2)c1C`, the inhibition was 38.5%. The result for `CN(Cc1ccccc1)C(=S)NC(=O)c1ccc(-c2ccccc2)cc1` reads 105% (active). The value for `Cc1nn(-c2cccc(Cl)c2)c2nc(C(F)(F)F)[nH]c(=O)c12` was 58.8% (active); that for `COc1ccc(OC)c(CCNC(=O)C(C)n2nc(C)c3c(C)n(-c4ccc(C)cc4)nc3c2=O)c1` (stereo not drawn) was 49.3%. The value for `Fc1ccc(Sc2nc(-c3ccccc3)nnc2C(F)(F)F)cc1` was 40.3%; that for `COc1cccc(C(=O)c2sc(NC(C)C)nc2N)c1` was 41.4%; that for `COc1cc(F)ccc1CN1CCC(C(=O)Nc2ccc(Oc3ccccc3)nc2)CC1` was 57% (active). Turning to `O=C(CCS(=O)(=O)c1ccccc1)Nc1cccc(-c2nc3ccccc3s2)c1`, the inhibition was 59.9% (active). In the case of `COc1ccc(-c2cnc(N)nc2-c2ccc(OC)cc2O)cc1`, the inhibition was 70.5% (active). The result for `CN(C(=O)C(C)(C)C)c1ccc(OCC(=O)N2CCc3ccccc3C2)cc1` reads 41.9%. Take `Brc1ccc2ncnc(Nc3cccc4ccccc34)c2c1`: the inhibition is 104% (active). Regarding `COc1ccc(NS(=O)(=O)c2cccc(NC(=O)c3ccc(S(=O)(=O)N4CCCCCC4)cc3)c2)cc1`, the inhibition was 90.7% (active). The value for `Fc1ccc(CSc2nnc(-c3ccncc3)o2)cc1` was 70.1% (active); that for `COc1ccc(C)cc1NC(=O)CN(C)S(=O)(=O)c1ccc2c(c1)c(=O)n(C)c(=O)n2C` was 19.7%. Turning to `Cc1ccccc1N1CCN(S(=O)(=O)c2nnc(NC(=O)c3ccc(F)cc3)s2)CC1`, the inhibition is -27.1%.

Consider `O=c1cc(-c2ccccc2)nc2cc(-c3ccc(Br)cc3)[nH]n12`, for which the inhibition was 38.7%. Consider `Cc1cc(C(=O)NC2CCCc3c2cnn3-c2ccc(C(C)(C)C)cc2)nn1C` (stereo not drawn), for which the inhibition is 68.8% (active). As to `O=C(CSc1nc2ccccc2c(=O)n1Cc1ccccc1)Nc1ccc(Br)cc1C(=O)O`, the inhibition was 53.2% (active). Take `COc1ccc(CCNC(=S)NC2CCN(Cc3ccccc3)CC2)cc1OC`: the inhibition was 43.5%. The value for `O=C(Nc1ccc(Oc2cccc(C(F)(F)F)c2)nc1)c1cccs1` was 49.2%; that for `Cc1ccc(Cl)cc1N1CCN(C(=O)CSc2nnc3n2C(C)(C)Cc2ccccc2-3)CC1` was 95.1% (active); that for `Oc1c(Br)cc(Br)cc1/C=N/Nc1ccc(Cl)nn1` was 44.5%. Consider `Brc1ccccc1OCCCCn1cnc2ccccc21`, for which the inhibition is -10.4%.

In the case of `COc1cccc(C(=O)N/N=C(/c2ccccc2)c2ccccn2)c1`, the inhibition was 62.2% (active). As to `COc1ccc(NC(=O)c2cccc(S(=O)(=O)Nc3ccc(Br)cc3)c2)cn1`, the inhibition was 23.8%. `COc1ccc(S(=O)(=O)c2c(O)cc(C)c(NS(=O)(=O)c3ccccc3)c2C)cc1`: the inhibition was 46.9%. Turning to `COc1ccc2cc3c(N)nn(C(=O)c4cccc([N+](=O)[O-])c4)c3nc2c1`, the inhibition is 65.4% (active). In the case of `C/C(=N\NC(=O)C(c1ccccc1)c1ccccc1)c1ccccn1`, the inhibition was 103% (active). The value for `CCCNc1c(NS(=O)(=O)c2ccc(Br)cc2)c(=O)oc2ccccc12` was 11.2%. The value for `O=C(Nc1ccccn1)C1CCN(c2ncnc3c2nc2n3CCCCC2)CC1` was 66.3% (active); that for `COCC1CCN(C(=O)c2cc(COc3cccc4cnccc34)on2)CC1` was 52.7% (active). The result for `O=C(COc1ccc(C(=O)c2ccccc2)cc1)Nc1cccnc1` reads 46.8%.

For `Fc1ccc(NC(=S)NNc2ncc(C(F)(F)F)cc2Cl)c(F)c1`, the inhibition is 49.4%. On to `CCCCCCCCCn1ccc(=N)cc1`, for which the inhibition was 76.4% (active). `Cc1cc(NC(=O)/C=C/c2ccc(F)cc2)n(-c2nc3ccccc3[nH]2)n1`: the inhibition was -3.9%. The value for `Cc1sc2ncnc(Sc3nnnn3-c3ccc(Cl)cc3)c2c1C` was 87% (active); that for `CNC1=C(N(C(C)=O)c2ccc(Br)cc2)C(=O)c2ccccc2C1=O` was 98.3% (active); that for `O=C(N/N=C/c1c(O)ccc2ccccc12)c1cccnc1` was 101% (active). The result for `O=c1c(Br)c(Br)cnn1-c1ccccc1` reads 90.8% (active); that for `C=C1CC2C(CCC3(C)C2CCC3(O)C(C)=O)C2(C)CCC(=O)C=C12` (stereo not drawn), 13.6%. The result for `O=C(CCl)N(Cc1cc(=O)[nH]c2ccccc12)c1ccccc1` reads 99.9% (active); that for `Cc1ccc(-c2noc(CCCC(=O)NC3CCCCC3)n2)cc1`, 29.6%; that for `COc1ccc(NC(=O)/C(Cl)=C(/Cl)S(=O)Cc2ccccc2Cl)cn1` (stereo not drawn), 98.2% (active).
